Common to all, as to test: NCI-60 one-dose screen, 48 h (100 = growth as untreated, 0 = no growth, -100 = all killed)
Holding throughout (conditions): 10 µM unless noted

The test system of assay [1] is NCI-H23 lung.
For assay [2], the system named is NCI-H226 lung.
The test system of assay [3] is NCI-H322M lung.
Assay [4] deals with HOP-62 NSCLC.
The subject of assay [5] is NCI-H460 lung.
Assay [6] has as its system HOP-92 NSCLC.
Assay [7] relates to NCI-H522 lung.
The subject of assay [8] is A549/ATCC NSCLC.
The subject of assay [9] is 786-0 renal.
In assay [10] the test system is COLO 205 colon.
The test system of assay [11] is DU-145 prostate.
In assay [12] the test system is K-562 leukemia.
Assay [13] concerns MALME-3M melanoma.
Assay [14] concerns MDA-MB-231 breast.
Assay [15] concerns RXF 393 renal.
The test system of assay [16] is SF-268 CNS.
The test system of assay [17] is SF-295 CNS.
In assay [18] the test system is SF-539 CNS.
Assay [19] deals with UACC-257 melanoma.
Assay [20] has as its system M14 melanoma.

This is part of a sample that, as a whole, favours compounds with a hit. Of some 83,000 tested, about 20% had one in any assay.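 Activity criterion: percent growth below 10, measured after cells in 96-well plates were exposed to a single compound concentration for 48 hours.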 Values without a mark were called inactive. Active and inactive are the calls of the source.

On to `N=C(N)c1ccc(-c2ccc(-c3ccc(Cl)cc3Cl)s2)cc1F`, for which the growth in [1] is 18.9%; in assay [2] it was 93.2%; in [3], -43.8% (active); in assay [4], -0.426% (active); in assay [5] it was -72.4% (active); in assay [6] it was 43%. Further, the growth was -44.2% (active) in assay [7]; -55.8% (active) in assay [8]; -78.8% (active) in assay [9]; -47.2% (active) in [10]; -82.4% (active) in assay [11]; -22.6% (active) in [12]. The growth in [13] is -2.93% (active); in assay [14], -79.5% (active); in [15] it was 50.1%; in [16], 1.95% (active); in [17], -79.5% (active); in [18] it was -95.4% (active). Further, the growth is 18.6% in assay [19] and -15.1% (active) in assay [20].
On to `O=C1N[C@@H]2[C@@H](O)[C@@H](O)[C@H](O)C[C@H]2c2cc3c(c(O)c21)OCCO3`, for which the growth was -40.9% (active) in assay [1]; -11.3% (active) in assay [2]; -24.3% (active) in assay [3]; -26.5% (active) in assay [4]; 1.26% (active) in [5]; -20.1% (active) in assay [6]. In addition, the growth is -36.1% (active) in [7]; -14.3% (active) in assay [8]; -1.5% (active) in assay [9]; -49% (active) in assay [10]; -2.39% (active) in assay [11]; 1.56% (active) in assay [12]. In addition, the growth is -23.8% (active) in assay [13]; -24.1% (active) in assay [14]; -24.2% (active) in [15]; -0.713% (active) in assay [16]; -14.9% (active) in [17]; -24.1% (active) in assay [18]. The growth in assay [19] is -22.2% (active); in [20], -45.7% (active).
In the case of `CCOC(=O)c1c(C)nn(CC(O)c2ccccc2)c1NC(=O)Nc1cccc(F)c1` (stereo not given), the growth was 97% in assay [1]; 85.4% in assay [2]; 88.8% in assay [3]; 91.2% in assay [4]; 93.6% in [5]; 71.8% in [6]. The growth in assay [7] is 81.8%; in [8], 87%; in assay [9], 88.7%; in assay [10] it was 102%; in [11], 94.3%; in [12] it was 88.5%. Moreover, the growth in [13] was 101%; in [14] it was 93%; in [15] it was 85.2%; in [16] it was 83.7%; in assay [17] it was 78.9%; in assay [18], 98.8%. Moreover, the results for the growth in assay [19] and in assay [20] were 91% and 96.2%, respectively.
As to `O=C(CN1C(=O)NC2NC(=O)NC21)N/N=C/c1ccc(Cl)cc1Cl` (stereo not given), the growth is 102% in assay [1]; 95.6% in assay [2]; 104% in [3]; 114% in [4]; 105% in assay [5]; 125% in assay [6]. In addition, the growth is 93.3% in assay [7]; 110% in assay [8]; 96.6% in assay [9]; 125% in [10]; 113% in assay [11]; 105% in assay [12]. In addition, the growth is 106% in assay [13]; 109% in [14]; 117% in [15]; 99.6% in assay [16]; 101% in assay [17]; 93.3% in assay [18]. Also, the growth in assay [19] is 114%; in assay [20], 104%.
On to `COc1ccc(NC(=O)c2cccc(C3CCc4c(cc(OC)c(OC)c4OC)O3)c2)cc1` (stereo not given), for which the growth was 52.1% in assay [1]; 47.5% in [2]; 53.9% in assay [3]; 30.7% in assay [4]; 18.2% in [5]; -2.49% (active) in assay [6]. Besides, the growth in assay [7] was 21.8%; in assay [8] it was 32.1%; in assay [9], 26.1%; in [10] it was 41.3%; in assay [11] it was 63.2%; in [12], 6.79% (active). Besides, the growth in assay [13] is 41.7%; in [14] it was 31%; in assay [15] it was 53%; in assay [16], 50.2%; in assay [17], 23.9%; in [18], 18.9%. Also, the growth in [19] was 46.5%; in assay [20], 28.2%.
Consider `Cc1cc(N2CCN(C)CC2)nc(NCc2cc(Nc3ccnc4cc(Cl)ccc34)ccc2F)n1`, for which the growth in [1] was 25.4%; in assay [2] it was 40.1%; in assay [3] it was 8.43% (active); in assay [4], -14.2% (active); in assay [5] it was -54.3% (active); in assay [6], 5.13% (active). Besides, the growth in assay [7] is -8.53% (active); in [8] it was -17% (active); in assay [9] it was -26.9% (active); in assay [10], -61.6% (active); in assay [11], 10.5%; in assay [12], 2.5% (active). Moreover, the growth in [13] is -76.6% (active); in assay [14], -56.5% (active); in [15] it was -70.9% (active); in assay [16] it was 8.21% (active); in assay [17] it was -70.1% (active); in assay [18] it was -83.4% (active). In addition, the growth was -73.5% (active) in assay [19] and -65% (active) in [20].
As for `C=C(CN1CC=CCC1)[C@@H]1CC[C@]2(CO)CC[C@]3(C)[C@H](CC[C@@H]4[C@@]5(C)CC[C@H](O)C(C)(C)[C@@H]5CC[C@]43C)[C@@H]12`, the growth in [1] was 101%; in assay [2], 97.4%; in assay [3], 110%; in assay [4] it was 104%; in assay [5], 96.2%; in assay [6] it was 92.4%. Besides, the growth in assay [7] was 96%; in assay [8], 94.8%; in assay [9], 113%; in [10] it was 108%; in [11], 106%; in assay [12] it was 77%. Moreover, the growth was 101% in [13]; 116% in assay [14]; 106% in assay [15]; 101% in [16]; 102% in assay [17]; 91.1% in assay [18]. The figures for the growth in assay [19] and in [20] were 111% and 96.1%, respectively.
Turning to `CCOC(=O)N1CCN(S(=O)(=O)c2oc(-c3ccc(Cl)cc3)nc2C#N)CC1`, the growth in assay [1] was 75.9%; in [2], 93.4%; in assay [3], 99.3%; in [4], 96%; in [5] it was 103%; in [6], 97.6%. Also, the growth was -6.61% (active) in [7]; 96.8% in assay [8]; 92.7% in [9]; 47% in [10]; 103% in assay [11]; 9.23% (active) in assay [12]. The growth in assay [13] was 79.8%; in assay [14] it was 93.4%; in assay [15], 83.8%; in [16], 109%; in [17], 102%; in assay [18], 89%. Moreover, the growth was 84.1% in assay [19] and 75.4% in assay [20].

The values are drawn from PubChem BioAssay (NCI).
